Experimental data published in PubChem BioAssay AID504406 (Broad Institute, 2011).
Hit rate of the full screen: of about 320,000 compounds, about 190 (0.059%) were called active. The list comes from a sample in which actives are over-represented; it also holds similar structures and randomly drawn compounds. Unmarked numbers belong to inactive results. Rule as the data show it: active = inhibition above about 10% (passing the limit was not always enough); inconclusive = no clear call, values can overlap the other calls.

biological target: UDP-galactopyranose mutase (Mycobacterium tuberculosis (strain ATCC 25618 / H37Rv)) (UniProt P9WIQ1); assay: blockers of Mtb UDP-galactopyranose mutase – biochemical, fluorescence polarization, single point, primary screen (AID 504406); settings: purified UGM, fluorescence polarization probe displacement; at 10 µM; active compounds read high
Sequence (P9WIQ1 whole entry, looked up): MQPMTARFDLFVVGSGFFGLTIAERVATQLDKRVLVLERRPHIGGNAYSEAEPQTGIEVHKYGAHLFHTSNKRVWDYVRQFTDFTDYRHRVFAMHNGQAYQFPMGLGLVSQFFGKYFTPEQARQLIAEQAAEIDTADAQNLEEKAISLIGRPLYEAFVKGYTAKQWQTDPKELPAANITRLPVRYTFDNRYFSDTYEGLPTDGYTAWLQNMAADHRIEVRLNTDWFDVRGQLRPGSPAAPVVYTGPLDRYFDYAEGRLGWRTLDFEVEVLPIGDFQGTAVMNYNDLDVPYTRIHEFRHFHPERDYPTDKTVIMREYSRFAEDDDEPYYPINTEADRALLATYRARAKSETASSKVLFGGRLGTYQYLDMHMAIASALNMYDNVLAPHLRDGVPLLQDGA

SMILES	inhibition
CCOC(=O)c1ccc(NC(=S)N2CCN(c3ccccn3)CC2)cc1	0.665%
Clc1ccc(-c2cc(C3CCNCC3)[nH]n2)c(Cl)c1	1.34%
O=C(CCCN1C(=O)c2ccccc2C1=O)Oc1ccc(Cl)cc1	1.46%
COc1ccccc1CNC(=O)c1ccc(N(C)S(=O)(=O)c2ccc(C)cc2)cc1	-1.48%
CC1CCC2(CC1)NC(=O)N(CC(=O)c1cccn1C)C2=O (stereo unspecified)	-1.14%
CC(=O)C1=C(O)C(=O)N(c2ccc(S(N)(=O)=O)cc2)C1c1ccccc1F (stereo unspecified)	3.63%
COc1cc(NC(=O)C2=C(C)OCCS2)c(Cl)cc1C(=O)NCCN1CCN(C)CC1	-0.476%
CN1CCN(S(=O)(=O)c2cccc(C(=O)N3CCc4ccccc43)c2)CC1	2.67%
Cc1ccc(-c2nn(-c3cccc(F)c3)cc2CNCCc2ccncc2)o1	-3.08%
CCN(CC)CCn1cnc2c1c(=O)n(CCOC(=O)c1cc(OC)c(OC)c(OC)c1)c(=O)n2C	0.786%
CCc1c(C)[nH]c(=S)c(C#N)c1C	1.29%
CCOC(=O)c1cc2c(ccn2C)n1CC(=O)N1CCC(C)CC1	-2.05%
CCc1ccc(C(=O)N2CCN(S(=O)(=O)c3sc(C(=O)O)c(C)c3C(=O)O)CC2)cc1	2.51%
Nc1ncc(CN2CCCC(C(=O)Nc3ccc(-c4ccco4)cc3)C2)cn1 (stereo unspecified)	-0.194%
CC1CC(=O)N(CC(=O)Nc2cccc(Cl)c2)c2ccccc2S1(=O)=O (stereo unspecified)	-0.479%
CC(C)N1C(=S)SC(C)(C)C1n1oc(=O)n(-c2ccc(Cl)c(Cl)c2)c1=O (stereo unspecified)	-0.52%
CCN(C(=O)COC(=O)CCC(=O)c1cccs1)C1CCCCC1	0.798%
CCOc1ccc(NC(=S)N2CCC(N(C)CC3CCCO3)CC2)cc1 (stereo unspecified)	1.59%
CN1C(=O)c2cccc3c(N)ccc(c23)C1=O	24.4% (active)
Cc1ccc(S(=O)(=O)N2CCC(C)CC2)cc1C(=O)NCc1ccccn1	-2.55%
COC(=O)c1c(NC(=O)COc2ccc(Cl)cc2Cl)sc2c1CC(C)(C)NC2(C)C	-3.8%
COc1ccccc1CCC(=O)OCC(=O)N1CCN(S(=O)(=O)c2ccc(C)cc2C)CC1	2.52%
CCCCn1c(-c2cccc(C)c2)nc2cc3[nH]c(=O)c(C(C)C)nc3cc21	-1.53%

SMILES	inhibition
COc1cccc(C2=CC(=O)C[C@H](c3ccc(OC)c(OC)c3)C2)c1	-3.83%
O=c1c2cc(-c3ccccc3)sc2nc2n1N=C(c1cccs1)CS2	0.0849%
O=C(O)C1CC=CCC1C(=O)NCCc1ccccc1 (stereo unspecified)	-0.437%
ONC(=Nc1ccccc1)c1ccccc1Cl	0.392%
COc1cccc(NC(=O)Nc2nnc(N3CCCCC3C)s2)c1 (stereo unspecified)	-1.07%
O=C(NNC1=NCCC1)c1cccc(S(=O)(=O)N2CCCCC2)c1	2.86%
O=C(CCCN1CCc2[nH]c3ccc(F)cc3c2C1)c1ccc(F)cc1	-0.464%
COc1ccc(/C=C/C(=O)OCC(=O)NC2CCCCCC2)cc1OC	29.9% (active)
Cc1ccc(S(=O)(=O)NC2CCCCCC2)cc1C(N)=O	1.67%
CC(C)CCNc1nc(N2CCCC2)c2c(c1C#N)CCN(C)C2	3.98%
C#CCNC(=O)[C@H](Cc1ccc(C(=O)c2ccccc2)cc1)NC(=O)OC(C)(C)C	-0.186%
CCOc1ccccc1-n1c(SCC(=O)N2CCCC2)nnc1-c1ccoc1C	0.65%
Cc1cccc(N(C)C(=O)CN2C(=O)COc3ccc(S(=O)(=O)N4CCCCCC4)cc32)c1	-1.26%
CCCn1nnnc1NCc1ccc(CC)cc1	-1.05%
COc1ccc(NC(=O)CN(Cc2ccccc2)S(C)(=O)=O)cc1OC	-0.501%
COc1cccc(/C=N/NC(=O)C(=O)N2CCCC2)c1	-1.54%
CCCCCCCCc1c(O)nc(-n2[nH]c(C)c(CCO)c2=O)[nH]c1=O	2.37%
O=C(Cc1ccccc1F)NC1CCSc2ccccc21 (stereo unspecified)	1.04%
O=C(c1ccco1)N1CCN(C(=O)C2CCCN(S(=O)(=O)c3cccc4nsnc34)C2)CC1 (stereo unspecified)	1.18%
COCCCNC(=O)c1ccc(CNS(=O)(=O)c2ccc(NC(C)=O)cc2)cc1	0.487%
COCCn1c(SCc2nc3cc(OC)c(OC)cc3c(=O)[nH]2)nnc1-c1ccncc1	0.376%
COc1cc(/C=C/C(=O)OCC(=O)NC2CC2)cc(OC)c1OC	0.117%
COc1ccc(OC)c(C2N(c3ccccn3)C(=O)C3CCCN32)c1 (stereo unspecified)	-1.67%

SMILES	inhibition
CCOCCN(C=O)c1cccc(OC)c1	-2.42%
COc1cc(CC(=O)N2CCC(n3nccc3NC(=O)C3CC3)CC2)cc(OC)c1OC	0.38%
COc1ccc(CCN2C(=O)c3[nH]nc(-c4ccccc4O)c3C2c2ccc(C)cc2)cc1OC (stereo unspecified)	2.57%
Cc1nnc(Nc2ccccc2F)s1	-1.25%
CCOC(CNC(=O)C1CCN(S(=O)(=O)c2ccc3nc4c(c(C(=O)O)c3c2)CC(C)CC4)CC1)OCC (stereo unspecified)	-0.608%
O=C(NCc1nnc(SCC(=O)N2CCCc3ccccc32)o1)c1ccccc1F	-0.239%
COc1cccc(NC(=S)N(CCc2c(C)[nH]c3ccccc23)Cc2ccco2)c1	5.05%
CC(C)N(C(=O)Cn1cc(SCC(=O)N2CCCC2)c2ccccc21)C(C)C	0.81%
CC(NC(=O)c1ccc(S(=O)(=O)Nc2ccccc2)cc1)c1ccc(S(N)(=O)=O)cc1 (stereo unspecified)	-0.443%
COc1ccc(-c2onc3ccc(C(C)=O)cc23)cc1	12.7% (active)
COc1ccccc1NC(=O)C(C)OC(=O)c1ccc(-n2cnnn2)cc1 (stereo unspecified)	-1.34%
C=C(Br)CN1CCN(CC(=C)Br)CC1	2.58%
COc1ccc([N+](=O)[O-])cc1NC(=O)c1ccc(N(Cc2ccccc2C)S(C)(=O)=O)cc1	0.0791%
CCSC1(SCC)N=C(N)C2(C#N)C(c3ccccc3)NC(C)=CC12C#N (stereo unspecified)	0.444%
CCOc1cc(C(=O)Nc2ccc(S(=O)(=O)Nc3cnc4ccccc4n3)cc2)cc(OCC)c1OCC	-1.61%
O=C(Cc1cccs1)NCc1cccc(C(F)(F)F)c1	0.316%
Cc1cc(C(=O)OCC(=O)Nc2ccc(F)c(F)c2)c(C)o1	-0.0838%
COc1c(C(=O)N2CCCC2)ccc2ccccc12	-0.901%
O=C(CN1C(=O)c2ccc([N+](=O)[O-])cc2C1=O)Nc1nnc(C2CC2)s1	0.737%
Cc1cc(C)n(CCC(=O)N2CCN(S(=O)(=O)c3ccc(C)c(C)c3)CC2)n1	-2.44%
COCCCNC(=O)CC1C[C@H](C(=O)N2CCCCC2)[C@@]2(CCc3ccccc3)c3[nH]c4ccccc4c3CCN2C1=O (stereo partly specified)	-1.3%
Cc1ccc(C(=O)CSc2nc3ccccc3c(=O)n2N)o1	-2.34%
COc1ccc(CNS(=O)(=O)c2ccc(NC(=O)N3CCCCC3)cc2)cc1	0.444%

SMILES	inhibition
COc1ccc(N(CC(=O)NC2CCCCC2)C(=O)CNC(=O)c2ccco2)c(OC)c1	2.4%
Cc1cc(C)n(CCNC(=O)CC2C(=O)NCCN2Cc2ccc(C)o2)n1 (stereo unspecified)	-1.39%
COc1ccc(N2CCN(C(=O)c3cccs3)CC2)cc1	-0.405%
S=C(NCCc1ccccc1)N1CCn2cccc2C1c1ccncc1 (stereo unspecified)	0.92%
CC(C)(C)c1cc[n+](-c2[nH]c(=O)sc2/C=N/N=C(\[O-])c2ccccc2)cc1	0.838%
Cn1c(=O)[nH]c(=O)c2c1nc(NCCCn1ccnc1)n2Cc1cccc(Br)c1	1.02%
O=C(NCC#CCSc1nnc(-c2cccc3ccccc23)o1)c1cccs1	0.904%
O=C(NCCN1CCOCC1)c1cc(Sc2cccc(Cl)c2)nc2ccccc12	-0.717%
CN(C)S(=O)(=O)c1ccc2oc(SCC(=O)Nc3ccccc3F)nc2c1	-1.09%
CN1CCN(Cc2nc3cc(NC(=O)COc4ccc([N+](=O)[O-])cc4)ccc3n2C)CC1	-1.12%
O=C(O)c1ccc(F)c(S(=O)(=O)Nc2ccccc2)c1	2.67%
NC1=NC(=O)C(Cc2cccc(Cl)c2)S1 (stereo unspecified)	-2.61%
CCN(CCCCOC(=O)c1ccc(OC)c(OC)c1)C(C)Cc1ccc(OC)cc1 (stereo unspecified)	0.111%
Cn1c(=O)cc(OCC(=O)N2CCN(c3ccccc3F)CC2)c2ccccc21	0.591%
COc1ccc(N2CCN(S(=O)(=O)CCNC(=O)C34CC5CC(CC(C5)C3)C4)CC2)cc1	-0.995%
O=C(OCc1cc(=O)n2ccsc2n1)C1(c2ccc(Cl)cc2)CC1	-0.701%
CCCCN(CC)CCNC(=O)CCNC(=O)Cn1ccc2ccccc2c1=O	0.375%
NC(=O)C1CC=CCC1C(=O)OCC(Cl)=C(Cl)Cl (stereo unspecified)	-1.58%
Cn1c(=O)c2c(nc(OCc3cccnc3)n2Cc2ccccc2)n(C)c1=O	7.96%
Cc1cc(C)cc(N(CC(=O)NCC2CCCO2)S(=O)(=O)c2c(C)noc2C)c1 (stereo unspecified)	-1.07%
Cc1[nH]c2ccccc2c1CCN(Cc1cccs1)C(=S)NC(C)(C)C	1.01%
O=C(NCc1ccco1)C1CCCN1S(=O)(=O)c1ccccc1C(F)(F)F (stereo unspecified)	5.45%
